# Data: the supplement of paper PMC4466140
# Columns and labels:
# Experiment in all cases: SPOT peptide array binding signal intensity (averaged, normalized) (arbitrary units (background-subtracted, floor 0; scale differs between SH3 domains)); higher = stronger binding of the SH3 domain to the peptide
# SpBzz1-D2 = target: SpBzz1-D2
# Procedure, shortened: (§1)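 Detection of bound protein relied on anti-GST antibody, an HRP anti-mouse secondary and luminol, with imaging and quantification in Genespotter. The bound protein was GST-fused SH3 domains from four yeast species, incubated at 10 μg/ml overnight at 4°C in TBS-based blocking buffer on cellulose membranes carrying synthetic 15-mer peptides with cysteines replaced by serines. Binding signal is normalized, background-subtracted spot intensity averaged over replicates, in arbitrary units that differ between domains.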
# SpCyk3 = target: SpCyk3
# Procedure, shortened: as §1
# SpHof1 = target: SpHof1
# Procedure, shortened: as §1
# SpHof1-2 = target: SpHof1-2
# Procedure, shortened: as §1
# SpHof1-3 = target: SpHof1-3
# Procedure, shortened: as §1
# SpHse1 = target: SpHse1
# Procedure, shortened: as §1
# SpLsb1 = target: SpLsb1
# Procedure, shortened: as §1
# SpLsb4 = target: SpLsb4
# Procedure, shortened: as §1
# SpMyo1 = target: SpMyo1
# Procedure, shortened: as §1
# SpNbp2 = target: SpNbp2
# Procedure, shortened: as §1
# SpPex13 = target: SpPex13
# Procedure, shortened: as §1
# SpRvs167 = target: SpRvs167
# Procedure, shortened: as §1
# SpSla1-D1-D2 = target: SpSla1-D1-D2
# Procedure, shortened: as §1
# SpSla1-D3 = target: SpSla1-D3
# Procedure, shortened: as §1
# AgAbp1 = target: AgAbp1
# Procedure, shortened: as §1
# AgBbc1 = target: AgBbc1
# Procedure, shortened: as §1
# AgBem1-D1 = target: AgBem1-D1
# Procedure, shortened: as §1
# AgBzz1-D1 = target: AgBzz1-D1
# Procedure, shortened: as §1
# AgBzz1-D2 = target: AgBzz1-D2
# Procedure, shortened: as §1
# AgCyk3 = target: AgCyk3
# Procedure, shortened: as §1
# AgFus1 = target: AgFus1
# Procedure, shortened: as §1
# AgHof1 = target: AgHof1
# Procedure, shortened: as §1
# AgHse1 = target: AgHse1
# Procedure, shortened: as §1
# AgLsb1 = target: AgLsb1
# Procedure, shortened: as §1
# AgLsb4 = target: AgLsb4
# Procedure, shortened: as §1
# AgMyo5 = target: AgMyo5
# Procedure, shortened: as §1
# AgNbp2 = target: AgNbp2
# Procedure, shortened: as §1
# AgRvs167 = target: AgRvs167
# Procedure, shortened: as §1
# AgSho1 = target: AgSho1
# Procedure, shortened: as §1
# AgSla1-D1-D2 = target: AgSla1-D1-D2
# Procedure, shortened: as §1
# AgSla1-D3 = target: AgSla1-D3
# Procedure, shortened: as §1
# CaAbp1-D1 = target: CaAbp1-D1
# Procedure, shortened: as §1
# CaAbp1-D2 = target: CaAbp1-D2
# Procedure, shortened: as §1
# CaBbc1 = target: CaBbc1
# Procedure, shortened: as §1
# CaBem1-D1 = target: CaBem1-D1
# Procedure, shortened: as §1
# CaBzz1-D1 = target: CaBzz1-D1
# Procedure, shortened: as §1
# CaBzz1-D2 = target: CaBzz1-D2
# Procedure, shortened: as §1
# CaCyk3 = target: CaCyk3
# Procedure, shortened: as §1
# CaFus1 = target: CaFus1
# Procedure, shortened: as §1
# CaHof1 = target: CaHof1
# Procedure, shortened: as §1
# CaHse1 = target: CaHse1
# Procedure, shortened: as §1
# CaLsb1 = target: CaLsb1
# Procedure, shortened: as §1
# CaLsb4 = target: CaLsb4
# Procedure, shortened: as §1
# CaMyo5 = target: CaMyo5
# Procedure, shortened: as §1
# CaNbp2 = target: CaNbp2
# Procedure, shortened: as §1
# CaRvs167 = target: CaRvs167
# Procedure, shortened: as §1
# CaRvs167-3 = target: CaRvs167-3
# Procedure, shortened: as §1
# CaSho1 = target: CaSho1
# Procedure, shortened: as §1
# CaSla1-D1-D2 = target: CaSla1-D1-D2
# Procedure, shortened: as §1
# CaSla1-D3 = target: CaSla1-D3
# Procedure, shortened: as §1
# ScAbp1 = target: ScAbp1
# Procedure, shortened: as §1
# ScBbc1 = target: ScBbc1
# Procedure, shortened: as §1
# ScBem1-D1 = target: ScBem1-D1
# Procedure, shortened: as §1
# ScBzz1-D1 = target: ScBzz1-D1
# Procedure, shortened: as §1
# ScBzz1-D2 = target: ScBzz1-D2
# Procedure, shortened: as §1
# ScCyk3 = target: ScCyk3
# Procedure, shortened: as §1
# ScFus1 = target: ScFus1
# Procedure, shortened: as §1
# ScHof1 = target: ScHof1
# Procedure, shortened: as §1
# ScHse1 = target: ScHse1
# Procedure, shortened: as §1
# ScLsb1 = target: ScLsb1
# Procedure, shortened: as §1
# ScLsb2 = target: ScLsb2
# Procedure, shortened: as §1
# ScLsb3 = target: ScLsb3
# Procedure, shortened: as §1
# ScLsb4 = target: ScLsb4
# Procedure, shortened: as §1
# ScMyo3 = target: ScMyo3
# Procedure, shortened: as §1
# ScMyo5 = target: ScMyo5
# Procedure, shortened: as §1
# ScNbp2 = target: ScNbp2
# Procedure, shortened: as §1
# ScPex13 = target: ScPex13
# Procedure, shortened: as §1
# ScRvs167 = target: ScRvs167
# Procedure, shortened: as §1
# ScSho1 = target: ScSho1
# Procedure, shortened: as §1
# ScSla1-D1-D2 = target: ScSla1-D1-D2
# Procedure, shortened: as §1
# ScSla1-D3 = target: ScSla1-D3
# Procedure, shortened: as §1
# SpAbp1-D1 = target: SpAbp1-D1
# Procedure, shortened: as §1
# SpBbc1 = target: SpBbc1
# Procedure, shortened: as §1
# SpBzz1-D1 = target: SpBzz1-D1
# Procedure, shortened: as §1
binder,measurement,setting,value
GDHPKGPPPPPPPPD,SPOT peptide array binding signal intensity,SpBzz1-D2,2
same,SPOT peptide array binding signal intensity,SpCyk3,≤ 0
same,SPOT peptide array binding signal intensity,SpHof1,≤ 0
same,SPOT peptide array binding signal intensity,SpHof1-2,≤ 0
same,SPOT peptide array binding signal intensity,SpHof1-3,≤ 0
same,SPOT peptide array binding signal intensity,SpHse1,1
same,SPOT peptide array binding signal intensity,SpLsb1,≤ 0
same,SPOT peptide array binding signal intensity,SpLsb4,≤ 0
same,SPOT peptide array binding signal intensity,SpMyo1,1570
same,SPOT peptide array binding signal intensity,SpNbp2,18.5
same,SPOT peptide array binding signal intensity,SpPex13,≤ 0
same,SPOT peptide array binding signal intensity,SpRvs167,≤ 0
same,SPOT peptide array binding signal intensity,SpSla1-D1-D2,≤ 0
same,SPOT peptide array binding signal intensity,SpSla1-D3,≤ 0
NFLRLLIGLPSQNEL,SPOT peptide array binding signal intensity,AgAbp1,≤ 0
same,SPOT peptide array binding signal intensity,AgBbc1,4.25
same,SPOT peptide array binding signal intensity,AgBem1-D1,132
same,SPOT peptide array binding signal intensity,AgBzz1-D1,17.5
same,SPOT peptide array binding signal intensity,AgBzz1-D2,6.5
same,SPOT peptide array binding signal intensity,AgCyk3,3.5
same,SPOT peptide array binding signal intensity,AgFus1,950
same,SPOT peptide array binding signal intensity,AgHof1,31.5
same,SPOT peptide array binding signal intensity,AgHse1,2760
same,SPOT peptide array binding signal intensity,AgLsb1,≤ 0
same,SPOT peptide array binding signal intensity,AgLsb4,248
same,SPOT peptide array binding signal intensity,AgMyo5,2.75
same,SPOT peptide array binding signal intensity,AgNbp2,39
same,SPOT peptide array binding signal intensity,AgRvs167,2
same,SPOT peptide array binding signal intensity,AgSho1,263
same,SPOT peptide array binding signal intensity,AgSla1-D1-D2,50
same,SPOT peptide array binding signal intensity,AgSla1-D3,4.5
same,SPOT peptide array binding signal intensity,CaAbp1-D1,≤ 0
same,SPOT peptide array binding signal intensity,CaAbp1-D2,≤ 0
same,SPOT peptide array binding signal intensity,CaBbc1,≤ 0
same,SPOT peptide array binding signal intensity,CaBem1-D1,≤ 0
same,SPOT peptide array binding signal intensity,CaBzz1-D1,39
same,SPOT peptide array binding signal intensity,CaBzz1-D2,37
same,SPOT peptide array binding signal intensity,CaCyk3,4
same,SPOT peptide array binding signal intensity,CaFus1,2560
same,SPOT peptide array binding signal intensity,CaHof1,1.5
same,SPOT peptide array binding signal intensity,CaHse1,156
same,SPOT peptide array binding signal intensity,CaLsb1,2.5
same,SPOT peptide array binding signal intensity,CaLsb4,3
same,SPOT peptide array binding signal intensity,CaMyo5,8.25
TPEIPPPLPPKIMVH,SPOT peptide array binding signal intensity,AgAbp1,≤ 0
same,SPOT peptide array binding signal intensity,AgBbc1,≤ 0
same,SPOT peptide array binding signal intensity,AgBem1-D1,≤ 0
same,SPOT peptide array binding signal intensity,AgBzz1-D1,≤ 0
same,SPOT peptide array binding signal intensity,AgBzz1-D2,4.5
same,SPOT peptide array binding signal intensity,AgCyk3,≤ 0
same,SPOT peptide array binding signal intensity,AgFus1,≤ 0
same,SPOT peptide array binding signal intensity,AgHof1,631
same,SPOT peptide array binding signal intensity,AgHse1,822
same,SPOT peptide array binding signal intensity,AgLsb1,≤ 0
same,SPOT peptide array binding signal intensity,AgLsb4,232
same,SPOT peptide array binding signal intensity,AgMyo5,496
same,SPOT peptide array binding signal intensity,AgNbp2,≤ 0
same,SPOT peptide array binding signal intensity,AgRvs167,9.33
same,SPOT peptide array binding signal intensity,AgSho1,66
same,SPOT peptide array binding signal intensity,AgSla1-D1-D2,≤ 0
same,SPOT peptide array binding signal intensity,AgSla1-D3,≤ 0
same,SPOT peptide array binding signal intensity,CaAbp1-D1,6.5
same,SPOT peptide array binding signal intensity,CaAbp1-D2,≤ 0
same,SPOT peptide array binding signal intensity,CaBbc1,≤ 0
same,SPOT peptide array binding signal intensity,CaBem1-D1,≤ 0
same,SPOT peptide array binding signal intensity,CaBzz1-D1,≤ 0
same,SPOT peptide array binding signal intensity,CaBzz1-D2,≤ 0
same,SPOT peptide array binding signal intensity,CaCyk3,≤ 0
same,SPOT peptide array binding signal intensity,CaFus1,74
same,SPOT peptide array binding signal intensity,CaHof1,20.5
same,SPOT peptide array binding signal intensity,CaHse1,3420
same,SPOT peptide array binding signal intensity,CaLsb1,≤ 0
same,SPOT peptide array binding signal intensity,CaLsb4,1090
same,SPOT peptide array binding signal intensity,CaMyo5,25.5
same,SPOT peptide array binding signal intensity,CaNbp2,9
same,SPOT peptide array binding signal intensity,CaRvs167,29.8
same,SPOT peptide array binding signal intensity,CaRvs167-3,≤ 0
same,SPOT peptide array binding signal intensity,CaSho1,124
same,SPOT peptide array binding signal intensity,CaSla1-D1-D2,≤ 0
same,SPOT peptide array binding signal intensity,CaSla1-D3,≤ 0
same,SPOT peptide array binding signal intensity,ScAbp1,≤ 0
same,SPOT peptide array binding signal intensity,ScBbc1,≤ 0
same,SPOT peptide array binding signal intensity,ScBem1-D1,≤ 0
same,SPOT peptide array binding signal intensity,ScBzz1-D1,≤ 0
same,SPOT peptide array binding signal intensity,ScBzz1-D2,11
same,SPOT peptide array binding signal intensity,ScCyk3,≤ 0
same,SPOT peptide array binding signal intensity,ScFus1,≤ 0
same,SPOT peptide array binding signal intensity,ScHof1,722
same,SPOT peptide array binding signal intensity,ScHse1,≤ 0
same,SPOT peptide array binding signal intensity,ScLsb1,109
same,SPOT peptide array binding signal intensity,ScLsb2,≤ 0
same,SPOT peptide array binding signal intensity,ScLsb3,6940
same,SPOT peptide array binding signal intensity,ScLsb4,376
same,SPOT peptide array binding signal intensity,ScMyo3,611
same,SPOT peptide array binding signal intensity,ScMyo5,380
same,SPOT peptide array binding signal intensity,ScNbp2,2
same,SPOT peptide array binding signal intensity,ScPex13,1210
same,SPOT peptide array binding signal intensity,ScRvs167,525
same,SPOT peptide array binding signal intensity,ScSho1,1610
same,SPOT peptide array binding signal intensity,ScSla1-D1-D2,≤ 0
same,SPOT peptide array binding signal intensity,ScSla1-D3,≤ 0
same,SPOT peptide array binding signal intensity,SpAbp1-D1,≤ 0
same,SPOT peptide array binding signal intensity,SpBbc1,0.5
same,SPOT peptide array binding signal intensity,SpBzz1-D1,68
same,SPOT peptide array binding signal intensity,SpBzz1-D2,≤ 0
same,SPOT peptide array binding signal intensity,SpCyk3,≤ 0
same,SPOT peptide array binding signal intensity,SpHof1,≤ 0
same,SPOT peptide array binding signal intensity,SpHof1-2,0.5
same,SPOT peptide array binding signal intensity,SpHof1-3,≤ 0
same,SPOT peptide array binding signal intensity,SpHse1,148
same,SPOT peptide array binding signal intensity,SpLsb1,463
same,SPOT peptide array binding signal intensity,SpLsb4,852
same,SPOT peptide array binding signal intensity,SpMyo1,723
same,SPOT peptide array binding signal intensity,SpNbp2,≤ 0
same,SPOT peptide array binding signal intensity,SpPex13,9
same,SPOT peptide array binding signal intensity,SpRvs167,1520
same,SPOT peptide array binding signal intensity,SpSla1-D1-D2,≤ 0
same,SPOT peptide array binding signal intensity,SpSla1-D3,≤ 0
